Screening data as filed in PubChem.
Only some compounds are listed: those with a hit (about 4.1% of all), similar ones and a draw of the others.
DAX1 inh-1: inhibitors of DAX1 repression of SF-1 activated StAR promoter | AID 652010 | HEK293T StAR-luciferase reporter, SF-1/DAX-1 repression relief | inhibition, % at 6.8 µM | actives 1.1% (n = 370,000);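 active means inhibition above the mean over all tested compounds plus 3 SD, cut at about 3.6% in these data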;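 further: higher inhibition means more luminescence from relief of DAX-1 repression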
DAX1 inh-2: inhibitors of human orphan nuclear receptor DAX1 (NR0B1); actives 0.99% (n = 340,000); AID 504766; P51843; inhibition, % at 6.75 µM; HEK293 Gal4-DAX1 luciferase reporter, luminescence;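 active means inhibition above the mean over all tested compounds plus 3 SD, cut at about 4.2% in these data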;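 further: inhibition shows as a rise in luminescence from relieved DAX1 repression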
Target sequence (P51843 207-470 limits assumed): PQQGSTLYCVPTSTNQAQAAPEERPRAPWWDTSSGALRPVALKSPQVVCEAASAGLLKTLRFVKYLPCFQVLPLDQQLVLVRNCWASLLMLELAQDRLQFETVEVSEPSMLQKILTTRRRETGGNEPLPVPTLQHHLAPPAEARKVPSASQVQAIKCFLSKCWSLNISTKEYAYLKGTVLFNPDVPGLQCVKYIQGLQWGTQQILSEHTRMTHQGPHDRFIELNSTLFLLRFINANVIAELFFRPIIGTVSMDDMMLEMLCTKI
ssDAF12 agonist: activators of S. stercoralis DAF-12 nuclear receptor; HEK293 ssDAF-12/GRIP1 lit1-tk-luc reporter, luminescence; % of 3 µM dafachronic acid response; activation, % at 6.8 µM; actives 1% (n = 370,000);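 active means activation above the mean over all tested compounds plus 3 SD, cut at about 0.9% in these data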
hcDAF-12 act: activators of H. contortus DAF-12 nuclear receptor; AID 652067; activation, % at 6.8 µM; actives 1.4% (n = 370,000); HEK293 hcDAF-12 lit1-tk-luc reporter, luminescence; 0% DMSO, 100% Δ7-dafachronic acid;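 active means activation above the mean of all tested compounds plus 3 SD, cut at about 5.5% in these data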
hgDAF12 agonist: agonists of H. glycines DAF-12 nuclear receptor; actives 1.8% (n = 370,000); activation, % at 6.8 µM; HEK293 GAL4-hgDAF12 UAS-luciferase reporter, agonist luminescence; normalized to butyrate control;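 active means activation above a cutoff set at the mean of all screened compounds plus 3 SD, cut at about 10% in these data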
LXRb hcDAF ctr: LXR-beta agonism as hcDAF-12 counter-screen | shares compounds with hcDAF-12 act | HEK293 Gal4-LXR tk-luc reporter, luminescence, 24 h; normalized: DMSO 0%, positive control 100% | activation, % at 6.8 µM | 3,400 tested, under 10 active | AID 743027;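 active means mean percent activation of the reporter above a cutoff set as the average over tested compounds plus their standard deviation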
hcDAF12 ag: confirmation of H. contortus DAF-12 agonists; shares compounds with hcDAF-12 act; activation, % at 6.8 µM; actives 61% (n = 3,400); HEK293 hcDAF-12 lit1-tk-luc reporter, luminescence; % of Δ7-dafachronic acid response;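 active means mean activation across triplicate tests above the threshold derived from the earlier primary screen, cut at about 5.5% in these data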
Of the large screens only hits and unclear results are named; the others gave an inactive call (follow-up assays come after a bar, where shown).

COC(=O)Nc1nc2ccc(SC(C)C)cc2[nH]1	none
CCOc1cc(C(=O)N=c2sccn2C)cc(Br)c1OC	none
Cc1cc(Cl)ccc1C(=O)C1CCCN(C(=O)c2cnn(C(C)C)c2)C1 (configuration not stated)	none
COc1ccc(-n2nc3cc(N)c(Br)cc3n2)cc1	DAX1 inh-2 5.8, ssDAF12 agonist 1.2, hcDAF-12 act 13, hgDAF12 agonist 13 | LXRb hcDAF ctr inactive | hcDAF12 ag 12
CCCCNC(=O)O[C@H]1CC[C@@]23CCCN2C(=O)CCC[C@H]3[C@H]1C	none (no result: DAX1 inh-1, DAX1 inh-2)
CCCSc1nnc(-c2ccccc2N)c(=O)[nH]1	hcDAF-12 act 7.1 | LXRb hcDAF ctr inactive | hcDAF12 ag 7.2
COC(=O)c1c(NC(=O)CSc2nnc(Cn3nnc4ccccc43)n2C)sc(C)c1C	none
O=c1cc(/C=C/c2ccccc2)oc2ccccc12	DAX1 inh-1 3.7, ssDAF12 agonist 1.6, hcDAF-12 act 6.9, hgDAF12 agonist 12 | LXRb hcDAF ctr inactive | hcDAF12 ag 9.4
CC(C)(C)OC(=O)N/N=C/c1c[nH]c2ccccc12	ssDAF12 agonist 1.4, hcDAF-12 act 11.0, hgDAF12 agonist 11.9 | LXRb hcDAF ctr inactive | hcDAF12 ag 6.6
CCc1cc2c(=O)c(-c3nc4ccccc4n3C)c(COCC(=O)O)oc2cc1O	none
Cc1ccc(S(=O)(=O)N2CCC(C(=O)NCc3cccs3)CC2)cc1	none (no result: DAX1 inh-2)
CC1CCCCN1S(=O)(=O)c1coc(C(N)=O)c1 (configuration not stated)	none
O=C(c1ccc(Cl)cc1)N1CCN(CCc2ccccn2)CC1	none
Cc1c(C(=O)Nc2cccnc2Cl)oc2ccccc12	hcDAF-12 act 6.7 | LXRb hcDAF ctr inactive | hcDAF12 ag 6.8
O=C(OCc1nc2ccccc2s1)c1cnccn1	hcDAF-12 act 8.2 | LXRb hcDAF ctr inactive | hcDAF12 ag 9.8
CN(Cc1ccccc1)C(=O)OCc1cn(Cc2ccc(F)cc2)nn1	none (no result: DAX1 inh-2)
CCNC(=O)N1CCN(c2ccc(N3CCN(Cc4ccccc4)[C@@H](C)C3)c(C)c2)[C@H](C)C1	none (no result: DAX1 inh-2)
CN(C)S(=O)(=O)c1ccc(C(=O)NCC(=O)Nc2ccc(F)c(F)c2)cc1	hcDAF-12 act 6.8 | LXRb hcDAF ctr inactive | hcDAF12 ag inactive
NC(=O)c1ccc(-c2noc(-c3cccc(Cl)c3)n2)cc1	none
O=C(/C=C/c1ccco1)NC(=S)Nc1ccccc1O	hcDAF-12 act 6.8 (no result: DAX1 inh-2) | LXRb hcDAF ctr inactive | hcDAF12 ag inactive
Oc1cccc(Nc2nc(O)c(/C=C3\C=Nc4ccccc43)s2)c1	hcDAF-12 act 6.8 | LXRb hcDAF ctr inactive | hcDAF12 ag 7.0
O=C(O)c1ccccc1OCc1nc2ccccc2s1	ssDAF12 agonist 1.2, hcDAF-12 act 9.2 | LXRb hcDAF ctr inactive | hcDAF12 ag 7.2
Cn1c(=NN=Cc2ccccc2OCCO)sc2ccccc21	ssDAF12 agonist 1.7, hcDAF-12 act 7.8 | LXRb hcDAF ctr inactive | hcDAF12 ag 7.9
Nc1ccc(N=Nc2ccccc2)c2cccnc12	hcDAF-12 act 7.4 | LXRb hcDAF ctr inactive | hcDAF12 ag 9.5
CN(CCO)c1ccc2c(c1)Oc1ccccc1CN(Cc1cn(Cc3ccc(F)cc3)nn1)S2(=O)=O	none (no result: DAX1 inh-2)
C/C(=N\NC(=O)c1c[nH]c2ccccc12)c1ccc2c(c1)OCO2	hcDAF-12 act 7.2 | LXRb hcDAF ctr inactive | hcDAF12 ag inactive
CCC1CCC(N2CCN(c3cccc(OC)c3)CC2)CC1 (configuration not stated)	hcDAF-12 act 8.1 | LXRb hcDAF ctr inactive | hcDAF12 ag inactive
O=C(Nc1c(-c2ccccc2)nc2ccccn12)c1ccco1	none
CCCS(=O)(=O)N1CCN(Cc2c[nH]c3ccccc23)CC1	ssDAF12 agonist 1.4, hcDAF-12 act 7.2 | LXRb hcDAF ctr inactive | hcDAF12 ag inactive
COC(=O)N1CCCCC1c1cc(C(=O)Nc2ccc3c(c2)OCO3)no1 (configuration not stated)	none (no result: DAX1 inh-2)
Cc1ccc(/C=N/Nc2nnc(Cl)c3ccccc23)cc1	ssDAF12 agonist 3.7, hcDAF-12 act 10.8 | LXRb hcDAF ctr inactive | hcDAF12 ag 18.4
Cc1ccc2nc(NC(=O)COC(=O)CSc3nc(C)cc(C)n3)sc2c1	hcDAF-12 act 9.6 | LXRb hcDAF ctr inactive | hcDAF12 ag 8.7
O=S1(=O)CC(N2CC=CC2)CN1Cc1cn(Cc2ccccc2)nn1 (configuration not stated)	none (no result: DAX1 inh-2)
c1ccc(C2=NN(c3ccccc3)CC2)cc1	DAX1 inh-2 4.3, hcDAF-12 act 6.7, hgDAF12 agonist 11.2 | LXRb hcDAF ctr inactive | hcDAF12 ag inactive
C#CCSc1nnnn1-c1ccc(Br)c(C)c1	hcDAF-12 act 10.0 | LXRb hcDAF ctr inactive | hcDAF12 ag inactive
C/C(=N\Nc1nc(C(C)(C)C)cs1)c1ccccc1	DAX1 inh-2 6.6, ssDAF12 agonist 2.2, hcDAF-12 act 7.0, hgDAF12 agonist 13 | LXRb hcDAF ctr inactive | hcDAF12 ag 8.6
CN(C(=O)[C@@H](Cc1ccccc1)NC(=O)[C@H]1O[C@@H](n2cnc3c(=O)[nH]c(N)nc32)[C@H](O)[C@@H]1O)C1CCCCC1	none (no result: DAX1 inh-2)
CSc1ncc2[nH]c(C(O)c3ccccc3)nc2n1 (configuration not stated)	none
O=C(N[C@H](C(=O)N1CCC[C@H]1C(=O)NCCc1ccccc1Cl)C1CCCCC1)C1CC1	none (no result: DAX1 inh-2)
Cc1cccc(C)c1NC(=O)C1(C)CSCC(=O)N1CCCN1CCOCC1 (configuration not stated)	none (no result: DAX1 inh-2)
Cc1cccc(/C=C2\CCC(=C3SCCCS3)C2=O)c1	hcDAF-12 act 7.5 | LXRb hcDAF ctr inactive | hcDAF12 ag 7.6
COc1ccc(C(=O)c2c3ccc(OC)cc3[n+]([O-])n2CCCC(N)=O)cc1	none
Cc1nc(-c2ccc(NC(=O)c3ccccc3)cc2)cs1	DAX1 inh-1 4.5, ssDAF12 agonist 1.2, hcDAF-12 act 6.7, hgDAF12 agonist 12 | LXRb hcDAF ctr inactive | hcDAF12 ag 8.0
Cc1ccc(C)c(NCC(=O)c2ccc(Cl)cc2)c1	hcDAF-12 act 7.1, hgDAF12 agonist 12 | LXRb hcDAF ctr inactive | hcDAF12 ag inactive
CC(=O)c1ccc2c3c(cccc13)C(=O)N(CCc1ccccc1)C2=O	ssDAF12 agonist 3.0, hcDAF-12 act 8.4 | LXRb hcDAF ctr inactive | hcDAF12 ag 9.7
CCCOc1ccc(F)cc1-c1cc(C(=O)NCc2cccc(C(F)(F)F)c2)[nH]n1	none (no result: DAX1 inh-2)
COc1ccccc1C(=O)NNC(=O)C1CC=CCC1 (configuration not stated)	ssDAF12 agonist 4.0, hcDAF-12 act 7.2 | LXRb hcDAF ctr inactive | hcDAF12 ag 7.2
